# Among all 69,000 compounds or so, about 8,600 (12%) showed an effect of 50% or more. Shown is part of a subset that was picked to be rich in strong results.
# Test system: Plasmodium berghei
# Test: Screen against P. berghei liver stage (PbLuc), transformed with Luciferase, at 10uM
# Type: functional, HepG2
# Settings: tested at 10 uM
row,Compound,INHIBITION
1,O=C(C1CN(Cc2ccsc2)Cc2ccnn2C1)N1CCCC1 (centres undefined),15.7%
2,Cc1cccnc1C(=O)N1CCCC(Cc2cncc3ccccc23)C1 (centres undefined),-63.5%
3,FC(F)CN1CCC(NCCc2ccc(-n3cccn3)cc2)CC1,6.83%
4,COCCCN(C)c1cc(C(F)(F)F)nc(-c2cccnc2)n1,59.4%
5,O=C(Cc1ccc2c(c1)OCCO2)NC1CCCCC1,-53.2%
6,Cc1nc(COCc2cnc3n2CCN(C2CCC2)C3C)cs1 (centres undefined),-12.6%
7,Cc1cccc(C(C(=O)NCc2nc(-c3cccnc3)no2)N(C)C)c1 (centres undefined),15.3%
8,CCCc1nc(N2CCCN3CCC[C@H]3C2)c2cnn(C)c2n1,27.7%
9,Cc1nn(C)c(Cl)c1C1CCCN1C(=O)c1ccc[nH]1 (centres undefined),25.1%
10,CCNc1nc(-c2cccnc2)c(-c2ccnc(NCCO)n2)s1,-80.5%
11,O=C(N1CCCC(n2cncn2)C1)C1(c2ccccc2F)CCCC1 (centres undefined),22.3%
12,CC(=O)N1CC[C@H]2OCC[C@@H](C(=O)Nc3cccnc3C)[C@H]2C1,-14.2%
13,CN1CC(c2ccccc2)CC2(CCN(C(=O)c3cccnn3)CC2)C1 (centres undefined),81.2%
14,CCCc1noc(C(C)N2CCN(c3ccc(C#N)cn3)CC2)n1 (centres undefined),5.23%
15,CCn1nc(CC(C)C)cc1C(=O)N1C[C@H](O)[C@@H](N2CCCCC2)C1,29.7%
16,CN1CCCN(CC(=O)N2CCc3[nH]c(-c4ccccc4)nc3C2)CC1,17.6%
17,Cc1nn(CC(C)C)c(N(C)C)c1CNCc1ccccc1CO,-21.8%
18,COCCN1CCCC(c2ncc(C(=O)N(C)C)c(C)n2)C1 (centres undefined),9.98%
19,Cc1cccc(C(=O)N2C[C@@H](C)[C@@]3(CCN(c4ccsc4)C3=O)C2)n1,19.4%
20,c1cnc(N2CCO[C@H]3CN(CC4CC4)C[C@H]32)nc1,35.2%
21,NC(=O)C1CCN(CC(=O)NCCn2cc(Cl)cn2)CC1,45.2%
22,CCS(=O)(=O)N1CCN(Cc2ccncc2)c2nc(C)ccc2C1,48.6%

row,Compound,INHIBITION
1,NS(=O)(=O)CC1CCCN1CCOc1ccccc1F (centres undefined),37.9%
2,COc1ccc(Cl)cc1CNC(=O)CN1CCC2(CCOC2)C1 (centres undefined),39.6%
3,CCCc1nc(CN(CCO)Cc2cc(Br)ccc2F)no1,39.4%
4,Fc1ccc2[nH]c([C@H]3CCN(C4CCOCC4)C3)nc2c1,31.2%
5,COc1cccc(S(=O)(=O)CCN2CCCN(C(C)=O)CC2)c1,45.8%
6,CN(CCc1ccccn1)C(=O)C(c1cccnc1)N1CCOCC1 (centres undefined),-29.2%
7,CS(=O)(=O)N1CCCC(Cc2ccnc(Nc3ccccn3)c2)C1 (centres undefined),12.7%
8,Cc1cnn(CC2CN(Cc3cccc(OC(C)C)c3)CCO2)c1 (centres undefined),70.3%
9,CC(C)c1noc(CN(CCC2CCCCC2)CC(N)=O)n1,34%
10,O=C1CCCN1CCCC(=O)N1CCCCC1c1ccc(F)cc1 (centres undefined),74.9%
11,CCOCC1c2c(ncn2C(C)C)CCN1C(=O)CC (centres undefined),29.8%
12,CN(Cc1ccco1)C(=O)CN1CCOC(Cn2cccn2)C1 (centres undefined),-53.5%
13,COCCCNC(=O)c1c(-n2cnnn2)sc2c1CCC2,30.8%
14,O=S(=O)(N[C@H]1CC[C@H]1NC1Cc2ccccc2C1)c1cccnc1,68.3%
15,COc1ncccc1CNc1snc(Cl)c1C#N,54.3%
16,COc1cccc(C2CCN2C(=O)c2cnccn2)c1 (centres undefined),-3.81%
17,CCOC(=O)c1sc(NC(=O)C(C)(C)C)c(C#N)c1C,-43.6%
18,COc1ccc2nc(C)c(C(=O)NCCN3CCS(=O)(=O)CC3)cc2c1,46.9%
19,CCc1ccc(C(C)NC(=O)CN(C)Cc2ccc(C)o2)cc1 (centres undefined),-27%
20,O=C(C1CCCCC1)N1CCC(n2nc(-c3ccco3)ccc2=O)CC1,40%
21,c1ccc(N2CCC3(CCCN(c4ncccn4)C3)C2)nc1 (centres undefined),-56.2%
22,O=C(c1ccc(=O)[nH]n1)N1CCc2ccccc21,38.8%

row,Compound,INHIBITION
1,c1ccc(COC[C@@]23CCC[C@@H]2CN(Cc2ccccn2)C3)nc1,-7.94%
2,CN1C[C@H]2CC[C@@H](CC1=O)N2C(=O)c1ccc(-c2ccccc2)[nH]c1=O,-45%
3,Fc1ccc(COCC2CCN(Cc3ccccn3)CC2)cc1,-56.4%
4,CSc1ncc(C(=O)N2C[C@@H]3CC[C@H]2CN(S(=O)(=O)N(C)C)C3)cn1,-9.92%
5,CC(C)c1cc(=O)[nH]c(-c2ccccc2CN2CCCCCC2)n1,23.1%
6,COc1ccccc1C(C)(C)NC(=O)NCCC(=O)NC1CCCC1,19.7%
7,CC1(C(=O)N2CCN(c3cnccn3)CC2)CNCCO1 (centres undefined),36.5%
8,CCN(CC)C(=O)CN1CCC2(C=Cc3cc(Cl)c(C)cc3O2)CC1,78.9%
9,O=C(c1ccncc1)N1CCCC2(COCCN(c3ccccc3)C2)C1 (centres undefined),-6.82%
10,CC(=O)N(Cc1ncc(C(C)C)o1)C1CCN(CCC#N)C1 (centres undefined),-6.865%
11,N#Cc1ccc(CN(CC(N)=O)Cc2cccc(F)c2)cc1,17.1%
12,CCc1n[nH]c(C2CN(C(=O)c3cc(C4CC4)on3)CCO2)n1 (centres undefined),-3.58%
13,CC(=O)N1CCN(Cc2coc(-c3cccc(F)c3)n2)CC1,-14.7%
14,COc1c(C2CCCN2Cc2cn3ccsc3n2)c(C)nn1C (centres undefined),65.6%
15,c1cc(-c2cn[nH]c2)ccc1CN1CCNCC1,14.6%
16,CNC(=O)[C@@]12CCO[C@@H]1CCN(Cc1ccc3c(c1)OCO3)C2,3.69%
17,COc1ccc(CNC(C)c2cccc(Br)c2)c(OC)c1OC (centres undefined),70.5%
18,CCCc1cc(C(=O)N(C)Cc2cccc3cnccc23)n(C)n1,6.33%
19,CCOCC1CC2(CCN(C(=O)c3ccccn3)CC2)CO1 (centres undefined),32.4%
20,CO[C@H]1CC[C@H]2[C@H]1OCCN2C(=O)c1nn(C)c2ccccc12,47.4%
21,CN(C)CCCC(=O)N1C[C@@H]2CC[C@H]1CN(Cc1ccccc1)C2,11.2%
22,Cc1nnc2n1CC(CNc1cnc3ccccc3n1)CC2 (centres undefined),60.1%

row,Compound,INHIBITION
1,CN(C)CCN1CCN(C)c2nc(-c3ccccc3)ncc2C1=O,59%
2,Cc1cnc(CN(Cc2ccccc2)CC2CCOCC2)cn1,14.2%
3,COc1cc(C(=O)N(Cc2ccc(F)cc2)C2CC2)cc2c1OCCO2,13.4%
4,CSCc1ccc(N2CCC(C(O)CC(C)C)CC2)nc1 (centres undefined),67.4%
5,COCC(C)NC(=O)c1cn(C(C)C)cc2c(=O)[nH]nc1-2 (centres undefined),22%
6,Cc1nc(C2CCCN(C(=O)c3ccnc(N(C)C)c3)C2)no1 (centres undefined),-27%
7,Cc1cnn(C2CCCN(C(=O)c3cccc(Cn4ccnc4)c3)C2)c1 (centres undefined),42.9%
8,Cc1occc(=O)c1OCc1noc(C(=O)NC2CCCC2)n1,6.67%
9,CCc1noc(CN2CCN(C(=O)COC)CC2)n1,25.6%
10,CCC1CN(Cc2cccc(C(=O)N(C)C)c2)CCN1CCOC (centres undefined),-34%
11,OC[C@H]1CN(Cc2c(Cl)cncc2Cl)C[C@H]1CN1CCOCC1,-37.9%
12,OC(CN1CCN(Cc2cc(F)ccc2F)CC1)C1CC1 (centres undefined),-6.11%
13,COCCN(Cc1cnn(C)c1)c1nc2c(s1)c(C)nn2C,45.2%
14,Cn1cc(C(O)CNC(=O)c2ccc(F)cc2Cl)cn1 (centres undefined),51.6%
15,CC1(C)CC(NC(=O)c2cnn(-c3ccccc3F)c2N)CC(C)(C)N1,-33%
16,O=C(O)c1cc(S(=O)(=O)N2CCOc3ccccc32)ccc1Br,2.7%
17,CCn1ncc2c1C(COCC1CC1)CN(c1ccc(C)nn1)C2 (centres undefined),86.2%
18,CC(C)[C@@H]1CN(Cc2ccsc2)C[C@H]1NS(=O)(=O)N(C)C,50.1%
19,CCOc1ccc2[nH]c(=O)c(CN3CCCC(CO)(CO)C3)cc2c1,-46.4%
20,CC(C)(C)CN(CCC#N)C(=O)c1cccc(CC#N)c1,80%
21,O=C1NC(c2ccccc2)=N[C@@]12CC[C@@H]1CN(S(=O)(=O)C3CC3)C[C@@H]12,76.4%
22,O=C(c1ccc(NCc2cccc(F)c2)cc1)N1CCCC1,-16.1%

row,Compound,INHIBITION
1,Cc1nn(C)c(N2CCOCC2)c1CNC1CCc2ccccc21 (centres undefined),7.08%
2,Cc1nc(-c2noc3ccc(C(=O)NCCN4CCOCC4)cc23)cs1,46.7%
3,Cc1c(CS(C)(=O)=O)cccc1NCC1CCCCC1,-0.514%
4,Cc1cc(C)c(CNC(=O)NCC(O)c2cccc(F)c2)c(=O)[nH]1 (centres undefined),27.9%
5,COC(=O)c1ccoc1CN(C1CC1)C1CCS(=O)(=O)C1 (centres undefined),42.8%
6,Cn1cc(-c2ncnc3c2CCN(CC2CCOC2)CC3)cn1 (centres undefined),25.8%
7,CCc1nc2c(N3CCC4(CC3)CC(=O)N(CC(C)C)C4)ncnc2o1,87.2%
8,CC(C)c1noc(CCC(=O)N2CCN(Cc3ccncc3)CC2)n1,37.9%
9,CO[C@H]1CCN(C(=O)c2ccc3oc(C)cc3c2)C[C@@]12CCCO2,45.6%
10,Cc1cncnc1C1CCN(CC(N)=O)CC1,-16.9%
11,Cc1ccc(NC2CCCN(CCCc3ccccc3)C2)nn1 (centres undefined),35.7%
12,COc1ccc(NC(=O)CCNc2ncccn2)cn1,61%
13,Cc1nc(NCCN2CCCC2=O)cc(C2CN(C(C)C)CCO2)n1 (centres undefined),25%
14,CN1CCN(C2CCN(C(C(N)=O)c3ccccc3)CC2)C1=O (centres undefined),20.9%
15,CCN(CC)C(=O)N1CCN(C(=O)C2CCCc3[nH]ncc32)CC1 (centres undefined),67.5%
16,NC(=O)NCCC(=O)NCc1nn(-c2ccccc2)c2c1CCC2,15.115%
17,COc1cccc(CN2CCCCCC2c2cccc(C)c2)c1O (centres undefined),56.1%
18,CCc1nccn1C1CCCN(C(=O)c2ccn(C)c(=O)c2)C1 (centres undefined),2.9%
19,CN1CCOC2(CCCN(C(=O)C3CCCCC3)C2)C1 (centres undefined),9.97%
20,CC(C)Nc1ncnc2c1CCN(c1cc(C(F)(F)F)ncn1)CC2,60.3%
21,Cc1cccc(N2CC3(CCN(S(=O)(=O)c4cccs4)C3)CC2=O)c1 (centres undefined),-4.82%

# — ChEMBL document CHEMBL4513216, “Probing the Open Global Health Chemical Diversity Library for Multistage-Active Starting Points for Next-Generation Antimalarials” (ACS Infect Dis, 2020)
